Assay outcomes: PubChem BioAssay, several laboratories
CYP2C9 activ – human CYP2C9 activators, primary screen, biochemical, luminescence | activation factor at 5 µM | Cytochrome P450 2C9 (Homo sapiens), P11712 | actives 1.4% (n = 96,000) | recombinant CYP2C9, luciferin-H conversion; active compounds read high; factor 1 = untreated enzyme, 0 = blocked;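 active = activation factor of 2 or more for CYP2C9 at a 5 µM dose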;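 also: 0 = sulfaphenazole-blocked wells and 1 = vehicle-only wells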
CYP2C19 act – human CYP2C19 activators, primary screen, biochemical, luminescence; Cytochrome P450 2C19 (Homo sapiens), P33261; recombinant CYP2C19, luciferin-H EGE luminescence; active compounds read high; 0 = fully inhibited enzyme, 1 = untreated enzyme; activation factor at 5 µM; 96,000 tested, under 10 active; AID 1025, 2008;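 active = activation factor of at least 2 at 5 µM in the primary screen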;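 also: 0 = wells with 2.5 mM tranylcypromine and 1 = vehicle-only wells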
Target sequence (P33261 whole entry, looked up): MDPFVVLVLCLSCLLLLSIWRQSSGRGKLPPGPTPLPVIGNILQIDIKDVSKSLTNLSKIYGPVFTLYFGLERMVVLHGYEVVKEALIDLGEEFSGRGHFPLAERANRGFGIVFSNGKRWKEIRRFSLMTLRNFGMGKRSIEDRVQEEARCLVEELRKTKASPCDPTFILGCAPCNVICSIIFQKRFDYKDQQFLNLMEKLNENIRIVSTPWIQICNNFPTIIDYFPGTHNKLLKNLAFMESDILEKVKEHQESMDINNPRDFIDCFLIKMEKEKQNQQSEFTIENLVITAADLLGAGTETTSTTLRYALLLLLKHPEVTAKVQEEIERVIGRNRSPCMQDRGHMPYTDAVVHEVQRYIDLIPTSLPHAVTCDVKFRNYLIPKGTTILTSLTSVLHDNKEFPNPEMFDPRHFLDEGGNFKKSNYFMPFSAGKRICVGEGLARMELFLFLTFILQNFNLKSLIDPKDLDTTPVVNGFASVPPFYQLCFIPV
CYP2C19 inhib – blockers of cytochrome P450 2C19 activity – biochemical, luminescence, ADME assay, primary screen | P33261 | AID 778, 2007 | actives 21% (n = 96,000) | inhibition, % at 5 µM | CYP2C19 Supersomes, luciferin-H EGE luminescence, 30 min;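 active = CYP2C19 inhibition above a set limit at 5 µM in the primary screen, cut at about 50% in these data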;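 also: plate controls were negative control wells for no effect and 2.5 mM tranylcypromine positive control for full effect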
sEH inh – soluble epoxide hydrolase inhibitors, primary screen, biochemical, human sEH; Bifunctional epoxide hydrolase 2 (Homo sapiens), P34913; recombinant human sEH enzymatic activity assay; inhibition, % at 2 µM; actives 0.34% (n = 91,000); in the data active = inhibition above about 80%
CYP2C9 inh – blockers of cytochrome P450 2C9 activity – biochemical, luminescence, ADME assay, primary screen; CYP2C9 Supersomes, luciferin-H conversion; inhibition, % at 5 µM; actives 20% (n = 96,000); AID 777, 2007;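 active = blocking of liver enzyme CYP2C9 beyond about 50% at 5 µM, limit read from the data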
sEH act – soluble epoxide hydrolase activators, primary screen, biochemical, human sEH; actives 0.04% (n = 91,000); activation, % at 2 µM; Bifunctional epoxide hydrolase 2 (Homo sapiens), P34913; purified human sEH enzymatic activity, activator screen; in the data active = activation above about 37%
Numbers without * were called inactive; x = no result shown. Shown are actives, neighbours in structure and some others; about 27% of the full set was active somewhere.

SMILES | CYP2C9 activ | CYP2C19 act | CYP2C19 inhib | sEH inh | CYP2C9 inh | sEH act
CCN(CC)C(=O)C(C)OC(=O)c1ccc(O)cc1 (configuration not stated) | 1 | 1 | -2 | 6 | 2 | -5
CCN(CC)c1ccc(NS(=O)(=O)c2ccc3c(c2)oc(=O)n3C)c(C)c1 | 0.5 | 0.2 | 84* | 10 | 53* | -8
CCOC(=O)c1ccccc1NC(=O)c1ccc(N(C)S(C)(=O)=O)cc1 | 0.7 | 0.7 | 33 | 11 | 28 | -9
O=C(Cc1cccs1)NCc1cccs1 | 0.9 | 0.5 | 46 | -7 | 14 | 11
COC(=O)CSCC(=O)Nc1cc2c(cc1C(C)=O)OCO2 | 1 | 0.9 | 11 | 11 | 2 | -11
Oc1ccc2ccccc2c1C1Nc2cccc3cccc(c23)N1 | 0.3 | 0.8 | 25 | 3 | 72* | -5
O=C(Oc1cccc(NC(=O)c2ccco2)c1)c1ccc(Br)c(S(=O)(=O)N2CCCCC2)c1 | 0.5 | 0.7 | 26 | -11 | 48 | 12
O=C(NNC(=S)Nc1cccc2ccccc12)c1cccc(Br)c1 | 0 | 0.1 | 91* | -4 | 96* | 5
Cc1cc(C)n2nc(C(=O)OCCOc3ccc(F)cc3)nc2n1 | 1.3 | 0.8 | 15 | x | -25 | x
CCOC(=O)C1=C(C)NC(=O)NC1c1c(O)ccc2ccccc12 (configuration not stated) | 1 | 0.1 | 86* | x | -5 | x
O=C(Nc1ccc(Cl)cc1)C1CCCN(S(=O)(=O)c2cnc[nH]2)C1 (configuration not stated) | 0.1 | 0.1 | 90* | x | 88* | x
CCCCC(c1nnnn1C1CCCC1)N1CCN(C(=O)c2ccco2)CC1 (configuration not stated) | 0.3 | 0.3 | 73* | -12 | 69* | 14
O=C(O)CCn1c(=O)sc2ccccc21 | 1 | 1.1 | -13 | 5 | -2 | -6
COC(=O)C1C2C=CC(C3CC23)C1C(=O)OCC(=O)c1ccc(OC)cc1 (configuration not stated) | 0.6 | 0.2 | 83* | 19 | 38 | -17
CCOC(=O)c1cc(-c2ccc(C)cc2)n(CCC(=O)NC(C)CC)c1C (configuration not stated) | 0.5 | 0.4 | 64* | -9 | 48 | 8
CCCCC(=O)NCCc1ccc(OC)cc1 | 0.7 | 0.4 | 57* | -10 | 26 | 8
CC(=O)NC(C)c1ccc(Cl)c(Cl)c1 (configuration not stated) | 0.9 | 0.2 | 75* | -14 | 6 | 14
COc1ccc(S(=O)(=O)NCCSC(C)(C)C)c(Cl)c1Cl | 3.2* | 0.1 | 94* | -1 | -218 | 3
COc1ccccc1OCc1nnc(SCC(=O)c2cc(Cl)ccc2OC)o1 | 2.6* | 0.9 | 8 | 9 | -156 | -9
C=CCc1c(C)nc(N)[nH]c1=O | x | x | x | 14 | x | -8
CCOc1ccc(S(=O)(=O)Nc2cccc(Cl)c2)cc1 | x | x | x | 2 | x | -5
Cc1cc(=O)cc(C)n1-c1ccc2c(c1)nc(C)n2-c1ccccc1 | 1.1 | 1.1 | -6 | x | -12 | x
Cc1ccc(S(=O)(=O)NC(=O)NCCCCNC(=O)NS(=O)(=O)c2ccc(C)cc2)cc1 | 0.9 | 1.1 | -8 | 2 | 12 | 0
O=C(Nc1cccnc1)C1CCCN(S(=O)(=O)c2cccc3nsnc23)C1 (configuration not stated) | 0.3 | 0.3 | 69* | 7 | 70* | -6
Cc1ccnc(NC(=O)CCC(=O)N(CC(=O)NCC2CCCO2)Cc2ccc(F)cc2)c1 (configuration not stated) | 1 | 1.1 | -6 | x | -3 | x
SMILES | CYP2C9 activ | CYP2C19 act | CYP2C19 inhib | sEH inh | CYP2C9 inh | sEH act
CC(=O)Oc1ccc(N(C(C)=O)S(=O)(=O)c2cccs2)c2ccccc12 | 0.5 | 0.1 | 88* | -2 | 49 | 1
CCOc1ccccc1NC(=O)NC1CC2CCCC(C1)N2Cc1nnnn1CCc1ccccc1 (configuration not stated) | 0.4 | 0.2 | 78* | x | 61* | x
O=C(Nc1cccc(-c2cn3ccccc3n2)c1)c1cccc(Cl)c1 | 0.2 | 0.7 | 29 | 16 | 84* | -17
O=C(CN1CCN(c2ccccn2)CC1)N1c2ccccc2Sc2ccc(C(F)(F)F)cc21 | 0.6 | 0.3 | 73* | -12 | 44 | 10
O=C1c2ccccc2C(=O)N1CCc1ccccn1 | 0.9 | 0.2 | 84* | 1 | 10 | 4
COc1cc(-c2nc(S(=O)(=O)c3ccc(Cl)cc3)c(N3CCOCC3)o2)cc(OC)c1OC | 0.4 | 0.8 | 22 | -15 | 62* | 20
CC(c1ccccc1)C1C(C#N)=C(N)OC2=C1C(=O)CC(C)(C)C2 (configuration not stated) | 0.2 | 0.1 | 90* | 22 | 84* | -22
COc1ccc(-c2noc(CCC(=O)Nc3ccc4c(c3)OCCO4)n2)cc1 | 0.2 | 0.3 | 66* | 14 | 76* | -15
c1ccc(-c2nc(CSc3n[nH]c(-c4cccs4)n3)cs2)cc1 | 0.7 | 0.4 | 60* | x | 33 | x
CC(C)(C)C1=C(C#N)C(c2cc3c(cc2Br)OCO3)C(C#N)=C(N)O1 (configuration not stated) | 0.8 | 0.8 | 21 | x | 25 | x
O=c1c(-c2nnc(SCc3ccc(Cl)c(Cl)c3)o2)cccn1Cc1ccccc1 | 0.4 | 0.2 | 84* | -17 | 56* | 20
CCc1ccc(S(=O)(=O)NCc2cn3ccsc3n2)s1 | 1 | 0.5 | 47 | x | -1 | x
CCCNS(=O)(=O)c1cc(Br)cc2c1N(C(=O)CC)CC2 | 1.6 | 0.6 | 36 | x | -58 | x
Cc1ccc(OCc2nn3c(-c4ccco4)nnc3s2)cc1 | 1.1 | 1.1 | -7 | 1 | -6 | -2
COc1ccccc1NC(=O)c1cc(Sc2nncn2C)nc2ccccc12 | 0.2 | 0.6 | 38 | -4 | 80* | 5
N#Cc1ccc(N=c2ssnc2Cl)cc1 | 0 | 1 | 3 | 13 | 97* | -14
CCc1nc(Nc2ccccc2)c2oc3ccccc3c2n1 | 0.8 | 0.7 | 30 | 12 | 22 | -9
CCOC(=O)C1=C(C)Nc2ncnn2C1c1ccccc1F (configuration not stated) | 0.8 | 0.9 | 10 | 5 | 20 | -2
Cc1cc(OCc2nn[nH]n2)c2c(C)c(Cc3ccccc3)c(=O)oc2c1 | 0 | 0.2 | 80* | 7 | 98* | -9
O=C(Nc1nccs1)c1ccc(NC(=O)c2ccco2)cc1 | 0.5 | 0.8 | 20 | -4 | 51* | 3
C=CCNC(=O)c1onc(CSc2cc(C)ccc2C)c1C(=O)O | 0.2 | 0.9 | 9 | 4 | 77* | 2
COc1ccc(Br)c(/C=N/NC(=O)COc2ccc(-c3ccccc3)cc2)c1 | 0.6 | 0.8 | 25 | 4 | 38 | -2
